These results are taken from PubChem BioAssay AID1259421 (Broad Institute, 2018).

Values joined by “and” are separate entries in the source; they are usually repeats but may differ in a detail not shown here. Identical values can stand only once. Hit rate of the full screen: of about 6,400 compounds, about 610 (9.5%) were called active. Cut-off read from the data, not from the text of the source: active = activity change below about -70%; inconclusive = no clear call, values can overlap the other calls; inactive = above that. Only a selection was taken, and actives are over-represented in it overall. Some structures have more than one record in an assay (separate samples or runs), and their calls can disagree.

The nature of this assay: T. gondii ME49Luc in HeLa cells, luciferase assay, 72 h, no IFN-y (AID 1259421). As to conditions: stronger effect = lower value, concentration not given here.
For the compound `CCOC(=O)/C(=N/O)c1csc(N)n1`, the activity change, negative = inhibition is 7.65% (inactive). Regarding `CN(C)CCOC(=O)COc1ccc(Cl)cc1`, the activity change, negative = inhibition was 4.1% (inactive) and 6.57% (inactive). The value for `CCN(CC)CCNC(=O)c1c(C)[nH]c(/C=C2\C(=O)Nc3ccc(F)cc32)c1C` was -75.8% (active); that for `COc1ccnc2[nH]cc(C(=O)C(=O)N3CCN(C(=O)c4ccccc4)C[C@H]3C)c12` was 5.24% (inactive); that for `C=C1/C(=C\C=C2/CCC[C@]3(C)[C@@H]([C@H](C)/C=C/[C@H](C)C(C)(C)O)CC[C@@H]23)C[C@@H](O)C[C@@H]1O` was 13.5% (inactive).

On to `C[C@H](Cn1cnc2c(N)ncnc21)OCP(=O)(O)O`, for which the activity change, negative = inhibition was 8.95% (inactive).

Consider `O=S(=O)(O)C(F)(F)F.O=S(=O)(O)C(F)(F)F.O=S(=O)(O)C(F)(F)F.[Bi]`, for which the activity change, negative = inhibition was 11% (inactive). With `CN1C(CC(=O)c2ccccc2)CCCC1CC(O)c1ccccc1` (configuration not stated) the figure was 6.13% (inactive) and 6.36% (inactive); with `COc1ccc(-c2cc(=O)c3c(O)c(OC)c(OC)c(OC)c3o2)cc1OC`, -10.2% (inactive); with `CC(O)COC[C@H]1O[C@@H]2O[C@H]3[C@H](O)[C@@H](O)[C@@H](O[C@H]4[C@H](O)[C@@H](O)[C@@H](O[C@H]5[C@H](O)[C@@H](O)[C@@H](O[C@H]6[C@H](O)[C@@H](O)[C@@H](O[C@H]7[C@H](O)[C@@H](O)[C@@H](O[C@H]8[C@H](O)[C@@H](O)[C@@H](O[C@H]1[C@H](O)[C@H]2O)O[C@@H]8COCC(C)O)O[C@@H]7COCC(C)O)O[C@@H]6COCC(C)O)O[C@@H]5COCC(C)O)O[C@@H]4COCC(C)O)O[C@@H]3COCC(C)O` (some centres not stated), 10.2% (inactive).

`CC(=O)Nc1ccc(S(=O)(=O)Nc2onc(C)c2C)cc1`: the activity change, negative = inhibition was 6.51% (inactive).

In the case of `CCc1ccc(C(=O)C(C)CN2CCCCC2)cc1` (configuration not stated), the activity change, negative = inhibition was 8.8% (inactive) and 14.4% (inactive). The value for `CNC(=O)C1OC(n2cnc3c(NCc4cccc(I)c4)nc(Cl)nc32)C(O)C1O` (configuration not stated) was -2.06% (inactive). The value for `Cc1c(OCC(F)(F)F)ccnc1C[S@@](=O)c1nc2ccccc2[nH]1` was 83.6% (inactive); that for `CCCCCC/C=C/C=C\CCCCCCCC(=O)O` was 9.04% (inactive). The value for `COc1ccccc1S(=O)(=O)Nc1ccc2c(c1)CN(C)C(=O)N2` was 28.4% (inactive); that for `CC1(O)CC(c2nc(-c3ccc4ccc(-c5ccccc5)nc4c3)c3c(N)nccn23)C1` (configuration not stated) was -27.9% (inactive). As to `COc1ccc(C(C#N)C(C)C)cc1OC` (configuration not stated), the activity change, negative = inhibition is 21.3% (inactive).

Take `Cn1c(O)c(C2=c3ccccc3=NC2=O)c2ccccc21`: the activity change, negative = inhibition is 13.5% (inactive).

For `CC(C)[C@H]1c2ccc(F)cc2CC[C@@]1(CCN(C)CCCc1nc2ccccc2[nH]1)OC(=O)C1CC1`, the activity change, negative = inhibition is -84% (active) and -73.8% (active). `CN1CCN(CCC=C2c3ccccc3Sc3ccc(S(=O)(=O)N(C)C)cc32)CC1`: the activity change, negative = inhibition was 25.4% (inactive) and 73.8% (inactive). With `COc1ccccc1N1CCN(CCCCNC(=O)c2ccc(-c3ccc(C(C)=O)cc3)cc2)CC1` the figure was 7.26% (inactive); with `CCCS(=O)(=O)Nc1ccc(F)c(C(=O)c2c[nH]c3ncc(-c4ccc(Cl)cc4)cc23)c1F`, -58.2% (inactive) and -67.7% (inactive).

As for `C=C[C@@]1(C)CC(=O)[C@@]2(O)[C@](C)(O1)[C@@H](OC(C)=O)[C@@H](O)C1C(C)(C)CC[C@H](O)[C@@]12C` (some centres not stated), the activity change, negative = inhibition is 6.95% (inactive). Take `CC(C)n1nc(-c2cc3cc(O)ccc3[nH]2)c2c(N)ncnc21`: the activity change, negative = inhibition was -50.4% (inactive). The value for `C#Cc1cccc(Nc2ncnc3cc(OCCOC)c(OCCO)cc23)c1` was -30.3% (inactive); that for `C[C@@H]1CC[C@@]2(OC1)O[C@H]1C[C@H]3[C@@H]4CC=C5C[C@@H](O)CC[C@]5(C)[C@H]4CC[C@]3(C)[C@H]1[C@@H]2C` was 6.17% (inactive); that for `Nc1ccccc1NC(=O)c1ccc(CNC(=O)OCc2cccnc2)cc1` was -0.731% (inactive) and 6.65% (inactive).

As for `O=C(OC1C(OC(=O)c2cccnc2)C(OC(=O)c2cccnc2)C(OC(=O)c2cccnc2)C(OC(=O)c2cccnc2)C1OC(=O)c1cccnc1)c1cccnc1` (configuration not stated), the activity change, negative = inhibition was -4.81% (inactive) and 13.2% (inactive). On to `COC(=O)[C@H](CC(C)C)NC(=O)[C@@H](N)CC(C)C`, for which the activity change, negative = inhibition is 4.82% (inactive). Take `COc1c2c(cc3occ(-c4ccc5c(c4)OCO5)c(=O)c13)OC(C)(C)C=C2`: the activity change, negative = inhibition was -31.2% (inactive).

For the compound `COc1cc2ncnc(Oc3cccc(NC(=O)Nc4cc(C(C)(C)C(F)(F)F)on4)c3)c2cc1OC`, the activity change, negative = inhibition is -78.4% (active). The value for `Nc1nc(NCCc2ccc(O)cc2)nc2nc(-c3ccco3)nn12` was -78.9% (active) and -90.1% (active); that for `CCN(CC)CCOc1ccc(Cc2ccccc2)cc1` was 5.6% (inactive) and 13.5% (inactive). The value for `CC[C@@]1(O)C(=O)OCc2c1cc1n(c2=O)Cc2cc3c(CN(C)C)c(O)ccc3nc2-1` was -89.6% (active); that for `CN[C@@H](C)[C@H]1[C@H](O)C[C@@]2(C)[C@@H]3CC[C@H]4C(C)(C)[C@@H](NC)CC[C@@]45C[C@@]35CC[C@]12C` was 6.16% (inactive); that for `CC1=CC2C(CC1=O)C(C)=CCC2C(C)C` (configuration not stated) was 4.22% (inactive). Consider `CN(Cc1ccccc1)C(=O)C(Cc1ccc2ccccc2c1)NC(=O)C1CCCN1C(=O)Nc1ccccc1[N+](=O)[O-]` (configuration not stated), for which the activity change, negative = inhibition is 0.794% (inactive). In the case of `Clc1ccc(COC(Cn2ccnc2)c2ccc(Cl)cc2Cl)cc1` (configuration not stated), the activity change, negative = inhibition was -77.4% (active) and -87.9% (active). The value for `COc1ccc(CCCn2ncc3c2nc(N)n2nc(-c4ccco4)nc32)cc1` was -11.7% (inactive); that for `N#C/C(=C\c1ccc(O)c(O)c1)C(N)=O` was 16.2% (inactive) and 6.7% (inactive).

As to `O=c1cc(N2CCOCC2)nc2c3ccccc3ccn12`, the activity change, negative = inhibition was 7.41% (inactive). The value for `OCCN1C[C@@H](O)[C@@H](O)C(O)C1CO` (some centres not stated) was 10.9% (inactive). For `COc1ccc(-c2cc(=O)c3c(O)cc(OC)c(OC)c3o2)c(OC)c1`, the activity change, negative = inhibition is 12.5% (inactive). With `CC(CSC(=O)c1ccccc1)C(=O)N1C[C@@H](Sc2ccccc2)C[C@H]1C(=O)O` (some centres not stated) the figure was 5.4% (inactive); with `O=C(OC1C[C@H]2CC[C@@H](C1)[N+]21CCCC1)C(O)(c1ccccc1)c1ccccc1` (some centres not stated), 13% (inactive); with `CO[C@@H]1COCC[C@@H]1N[C@@H]1CC[C@@](C(=O)N2CCc3ncc(C(F)(F)F)cc3C2)(C(C)C)C1`, 3.98% (inactive). Consider `CC(C)(C)NCC(O)COc1cccc2c1CCCC2=O` (configuration not stated), for which the activity change, negative = inhibition is 12.5% (inactive) and -6.73% (inactive).

As for `COc1ccc(NC(=O)c2ccc(-c3ccc(-c4noc(C)n4)cc3C)cc2)cc1N1CCN(C)CC1`, the activity change, negative = inhibition is -78.7% (active) and -44.9% (inactive). With `COC(=O)C1=C(C)NC(C)=C(C(=O)OCCCN2CCC(c3ccccc3)(c3ccccc3)CC2)[C@@H]1c1cccc([N+](=O)[O-])c1` the figure was -76.4% (active) and -90.4% (active); with `CN(C)Cc1ccc(-c2nc3cccc4c3n2CCNC4=O)cc1`, 4.67% (inactive). The value for `CCCOc1ccc2nc(NC(=O)OC)sc2c1` was 106% (inactive); that for `Cc1[nH]c2ccccc2c1CCNCc1ccc(/C=C/C(=O)NO)cc1` was -73.2% (active) and -76.5% (active). Consider `O=c1cc(-c2ccccc2O)oc2cc(O)ccc12`, for which the activity change, negative = inhibition is 190% (inactive).

Consider `CC(C)(C)n1nc(-c2ccc(Cl)cc2)c2c(N)ncnc21`, for which the activity change, negative = inhibition was -91.7% (active).

As to `CCOC(=O)C1=C(C)NC(C)=C(C(=O)OC)C1c1cccc([N+](=O)[O-])c1` (configuration not stated), the activity change, negative = inhibition is 3.95% (inactive) and 4.34% (inactive). `COCC(=O)NC/C=C/c1ccc2ncnc(Nc3ccc(Oc4ccc(C)nc4)c(C)c3)c2c1`: the activity change, negative = inhibition was -85.5% (active). For `CC1=C(SCCO)C(=O)c2ccccc2C1=O`, the activity change, negative = inhibition is 29.8% (inactive). The value for `CC(C)[C@H]1C(=O)N[C@@H](CCCN=C(N)N)C(=O)NCC(=O)N[C@@H](CC(=O)O)C(=O)N[C@H](Cc2ccccc2)C(=O)N1C` was 33.3% (inactive); that for `N[C@@H](CSCC(=O)O)C(=O)O` was 14.1% (inactive); that for `O=C(Nc1ccccc1)c1cc([N+](=O)[O-])ccc1Cl` was 14.5% (inactive) and 9.52% (inactive). The value for `OCCOCCN1CCN(C(c2ccccc2)c2ccc(Cl)cc2)CC1` (configuration not stated) was -71.5% (active). Regarding `CN=C(NC)NCc1ccc(OC)cc1`, the activity change, negative = inhibition is 0.956% (inactive). The value for `C1CCC2(CC1)CCNCC2` was -1.4% (inactive); that for `CN1N=C(C(N)=O)CCC1=O` was 5.39% (inactive); that for `CN(C)Cc1cccc(N=C(c2ccccc2)c2c(O)[nH]c3cc(C(=O)N(C)C)ccc23)c1` was -81.4% (active). `OCCN1CCN(CCCN2c3ccccc3Sc3ccc(C(F)(F)F)cc32)CC1`: the activity change, negative = inhibition is -60% (inactive) and -63.7% (inactive). Regarding `c1ncc(CC2CCNCC2)[nH]1`, the activity change, negative = inhibition is 9.05% (inactive) and 12.6% (inactive). Turning to `CCN(CC)CCN(Cc1ccc(-c2ccc(C(F)(F)F)cc2)cc1)C(=O)Cn1c(SCc2ccc(F)cc2)nc(=O)c2c1CCC2`, the activity change, negative = inhibition was -77.9% (active). `Cc1ncc(-c2ccnc(Nc3ccc(S(C)(=O)=O)cc3)n2)n1C(C)C`: the activity change, negative = inhibition is -84.5% (active). The value for `CC(C)(C)Cn1c(N)nc2ccc(-c3[nH]c(C(C)(C)C)nc3-c3ccc(F)cc3)nc21` was -83.7% (active); that for `S=c1ccss1` was 1.03% (inactive).
